Assay outcomes deposited in PubChem BioAssay by several laboratories.
S1P4 agonist: S1P4 receptor agonists, primary screen, cell-based; S1P4-expressing cell line, agonist reporter assay; Sphingosine 1-phosphate receptor 4 (Homo sapiens), O95977; activation, % at 4.98 µM; 220,000 tested, 0.35% active; in the data active = activation above about 11%;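 note: 0% = DMSO vehicle and 100% = reference agonist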
Target sequence (O95977 whole entry, looked up): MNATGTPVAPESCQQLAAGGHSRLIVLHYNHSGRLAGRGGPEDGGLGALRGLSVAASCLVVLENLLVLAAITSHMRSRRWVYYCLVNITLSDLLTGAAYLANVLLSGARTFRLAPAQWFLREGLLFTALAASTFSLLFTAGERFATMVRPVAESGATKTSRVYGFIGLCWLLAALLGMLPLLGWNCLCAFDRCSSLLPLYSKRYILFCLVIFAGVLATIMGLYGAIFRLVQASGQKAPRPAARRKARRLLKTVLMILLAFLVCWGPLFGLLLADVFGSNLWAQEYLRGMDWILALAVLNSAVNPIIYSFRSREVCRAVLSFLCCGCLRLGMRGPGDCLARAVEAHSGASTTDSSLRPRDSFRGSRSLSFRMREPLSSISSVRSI
Cl transport mod: KCC2 cotransporter modulators, thallium flux, primary screen, cell-based, HEK293 KCC2, FluoZin-2 fluorescence, MLSMR; 190,000 tested, 2.2% active; Solute carrier family 12 member 5 (Homo sapiens), Q9H2X9; KCC2 cells, thallium flux FluoZin-2 fluorescence; B-score of Tl+ flux slope (higher = more flux/activation; lower = inhibition) at 10 µM; AID 1456, 2008;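 active = thallium flux slope and its plate-corrected score both differing from the plate sample mean at a set confidence after two filtering rounds, in either direction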;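 note: slope of fluorescence scaled to starting intensity during 10 to 20 s after thallium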
S1P3 antag: S1P3 receptor antagonists, primary screen, cell-based | 170,000 tested, 0.27% active | Sphingosine 1-phosphate receptor 3 (Homo sapiens), Q99500 | CHO S1P3 NFAT-BLA reporter, FRET fluorescence, antagonist mode | inhibition, % at 4.98 µM | AID 485, 2006;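 active = inhibition above the plate cutoff, the mean inhibition of test wells on that plate plus 3 SD, cut at about 28% in these data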;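 note: cells challenged with S1P at its EC80 of 0.8 µM; blue over green emission ratio from cleaved BLA substrate after 4 h stimulation; 0% = S1P-stimulated wells and 100% = unstimulated DMSO-only wells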
RAM inhibit: inhibitors of the yeast RAM network, primary screen, dse1pr::URA3 reporter, 5-FOA selection; 190,000 tested, 1.8% active; S. cerevisiae dse1pr::URA3 reporter, 5-FOA growth OD615, 2 d; analog-sensitive cbk1-as2 kinase mutant strain; inhibition, % at 50 µM;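 active = inhibition above a set limit, 3 SD over mean compound inhibition, cut at about 8.4% in these data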;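 note: 0% = DMSO-only wells with no growth and 100% = 10 µM 1-NA-PP1 full growth; inhibition rescues growth on 5-FOA so higher OD means more RAM inhibition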
ROMK mod: ROMK potassium channel modulators, primary screen, cell-based, thallium flux, MLSMR library | ATP-sensitive inward rectifier potassium channel 1 (Homo sapiens), P48048 | Tet-inducible ROMK, thallium flux fluorescence; actives lie on both sides | B-score at 10 µM | 130,000 tested, 2% active | AID 1918, 2009;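 active = signal ratio slope over the read window, or its plate-corrected B-score, at least 3 SD from the plate mean, either direction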;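 note: B-score of the F/F0 ratio slope over 7 to 12 s after thallium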
S1P4 antagonist: S1P4 receptor antagonists, primary screen, cell-based | S1P4-expressing cells, antagonist mode, reporter read-out | 220,000 tested, 0.26% active | inhibition, % at 4.98 µM | Sphingosine 1-phosphate receptor 4 (Homo sapiens), O95977; in the data active = inhibition above about 29%;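 note: 0% = wells stimulated with agonist and 100% = vehicle wells without agonist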
Numbers without * were called inactive; i = inactive; x = no result shown. Shown are actives, neighbours in structure and some others; about 5.1% of the full set was active somewhere.

SMILES	S1P4 agonist	Cl transport mod	S1P3 antag	RAM inhibit	ROMK mod	S1P4 antagonist
Cc1cccc(C)c1NC(=O)CC(NCCc1ccccc1)C(=O)O (centres undefined)	1.4	1.11	1.5	-1.2	1.88	-11.6
O=C(CCc1nc2ccccc2s1)OCC(=O)c1ccc[nH]1	-1.6	1	-12.0	0.0	1.29	-24.9
CC1CC(C)CN(C(=S)Nc2ccc(OC(F)F)cc2)C1 (centres undefined)	1.2	-0.269	2.1	0.9	-0.0173	-0.7
Cc1ccc(S(=O)(=O)N2C(=O)/C(=C3\SC(=S)NC3=O)c3ccccc32)cc1	2.3	0.319	-8.1	x	x	3.2
COc1ccccc1CNC(=O)c1csc(Cc2ccc(Cl)cc2)n1	-0.8	x	x	8.7*	x	-21.7
CCOC(=O)c1ccc(NC(=O)CCc2nc(-c3ccccc3)no2)cc1	0.8	-1.63	-6.7	9.5*	-0.0824	-11.7
CC1CCCC(n2c(=S)[nH]c3ccccc3c2=O)C1C (centres undefined)	0.2	28.7*	x	1.8	x	0.8
O=C(c1ccccc1)c1nn(-c2ccc(Cl)cc2)cc1C(=O)c1cc2ccccc2oc1=O	2.0	-0.32	x	3.4	-1.32	-14.3
COc1cc(/C=N/OCC(=O)Nc2ccc(OC(F)F)cc2)ccc1OCc1ccccc1	-3.5	-0.132	11.4	8.4*	-0.68	15.0
Cc1ccccc1Nc1nnc(SCC(=O)Nc2ccccc2[N+](=O)[O-])s1	1.2	-2.99	6.1	8.7*	x	-11.5
CCC1(C)N=C(N)Nc2nc3cc(C)c(C)cc3n21 (centres undefined)	2.6	-0.347	0.4	x	x	-14.7
CC(C)(C)C1CCC2(CC1)Nc1cccc3cccc(c13)N2	2.6	0.00897	x	8.9*	1.09	-1.1
O=C(N/N=C(\Cc1ncc[nH]1)c1ccccc1)c1cccnc1	1.2	0.256	-5.3	1.0	1.16	-8.0
S=C(NCc1ccco1)Nc1cc(-c2ccccc2)[nH]n1	0.0	-1.92	24.0	0.3	-2.27	-0.3
COc1cccc(/C=C/C(=O)OCC(=O)Nc2ccc(Cl)c(S(=O)(=O)N(C)C)c2)c1	2.8	-0.943	1.4	8.5*	0.747	-6.2
O=C(NC(=S)Nc1ccccc1N1CCCCC1)c1ccco1	-0.6	19.9*	-3.1	1.3	x	-4.8
Cc1cc(NC(=O)c2ccccc2[N+](=O)[O-])ccc1Br	-1.1	-0.176	3.9	3.1	-0.00674	6.2
CCN(CC)S(=O)(=O)c1cccc(C(=O)Nc2cc(C)cc(C)c2)c1	-1.7	-0.566	x	8.5*	x	-4.6
CC(C)c1ccc(OCC(=O)NC(=S)Nc2ccc3c4c(cccc24)CC3)cc1	0.1	0.427	x	9.1*	x	-2.6
CCO[C@@H]1OC(C(=O)N2CCOCC2)=C[C@H](c2coc3ccccc3c2=O)[C@H]1CCCO	-1.2	1.24	-9.4	0.2	x	-4.1
S=C1NC[C@H](CC2CCCCC2)N1CCCCC1CCCCC1	x	2.5	x	x	x	x
CC(=O)c1ccc(N2CCN(c3ccc(C(F)(F)F)cn3)CC2)cc1	1.3	0.0143	76.6*	2.3	x	4.2
COc1ccc(CNC(=O)C(C)N2C(=O)COc3ccc(C)cc32)c(OC)c1 (centres undefined)	-1.6	-0.962	2.0	x	x	-15.8
O=C(NC(=S)N(CCc1ccccc1)CCc1ccccc1)c1ccco1	-0.9	44.5*	1.2	3.9	x	9.6
Cc1ccc(O)c(C(=O)c2cnc3c(c2)COc2ccc(C)cc2-3)c1	0.2	0.257	x	8.7*	0.348	-15.4
O=C(NC(=S)Nc1ccccc1N1CCOCC1)c1ccco1	0.0	18.5*	-13.5	2.3	x	-5.9
